According to the supplement of paper PMC7156485:

Assays:
Conditions in all cases: concentration: 10 µM; 24 h
[1] = system: HCC1569; test: cell number relative to DMSO (% of DMSO); higher = more cells (less growth inhibition / toxicity)
Procedure, shortened: (§1)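 H1.0 nuclear intensity or cell number is stated as percent of the plate control, based on the median of replicates, and HCC1569 values were smoothed for positional effects. These came from HCC1569 and TDF cells treated with compounds at 10 µM for 24 h at 37 °C in triplicate, then fixed in 3.7% formaldehyde and stained with a rabbit anti-H1.0 antibody, an AlexaFluor 647 secondary and DAPI.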

[2] = system: TDF; test: as above
Procedure, shortened: as §1

[3] = system: TDF; test: H1.0 immunofluorescence intensity relative to DMSO (% of DMSO); higher = stronger H1.0 induction, active = 120 or more
Procedure, shortened: as §1

[4] = system: HCC1569; test: H1.0 immunofluorescence intensity relative to DMSO (% of DMSO); higher = stronger H1.0 induction, active = 140 or more
Procedure, shortened: as §1
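For H1.0 immunofluorescence intensity relative to DMSO in this document: TDF is a line of transformed human dermal fibroblasts of mesenchymal origin.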
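For cell number relative to DMSO in this document: TDF denotes transformed human dermal fibroblasts of mesenchymal origin.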

CC(C)=CCCC1=CC(=O)c2c(O)ccc(O)c2C1=O [Deoxyshikonin]
cell number [1]: 32
cell number [2]: 34.6
H1.0 immunofluorescence intensity [3]: 119 (inactive)
H1.0 immunofluorescence intensity [4]: 171 (active)

CCCN(CCC)C(=O)Cc1c(-c2ccc(Cl)cc2)nc2c(Cl)cc(Cl)cn12
cell number [1]: 103
cell number [2]: 105
H1.0 immunofluorescence intensity [3]: 102 (inactive)
H1.0 immunofluorescence intensity [4]: 100 (inactive)

CN(C(=O)Cc1ccc(Cl)c(Cl)c1)C(CN1CCCC1)c1cccc(OCC(=O)O)c1.Cl (configuration not stated) [ICI 204,448 hydrochloride]
cell number [1]: 104
cell number [2]: 104
H1.0 immunofluorescence intensity [3]: 89.4 (inactive)
H1.0 immunofluorescence intensity [4]: 92.8 (inactive)

CC(=O)OC1CC2CCC3C(CCC4(C)C3CC([N+]3(C)CCCCC3)C4OC(C)=O)C2(C)CC1[N+]1(C)CCCCC1.[Br-].[Br-] (configuration not stated) [Pancuronium bromide]
cell number [1]: 103
cell number [2]: 96.9
H1.0 immunofluorescence intensity [3]: 98.8 (inactive)
H1.0 immunofluorescence intensity [4]: 99.5 (inactive)

CC(=O)N1N=C(c2ccc(N)cc2)c2cc3c(cc2C[C@H]1C)OCO3
cell number [1]: 95.4
cell number [2]: 103
H1.0 immunofluorescence intensity [3]: 106 (inactive)
H1.0 immunofluorescence intensity [4]: 95.8 (inactive)

C[N+]1(C)C2CC(OC(=O)C(CO)c3ccccc3)CC1C1OC12.O=[N+]([O-])[O-] (single isomer, unassigned; (-)) [(-)-Scopolamine methyl nitrate]
cell number [1]: 99.7
cell number [2]: 98.7
H1.0 immunofluorescence intensity [3]: 93.1 (inactive)
H1.0 immunofluorescence intensity [4]: 106 (inactive)

Cl.NCC#Cc1ccccc1 [3-Phenylpropargylamine hydrochloride]
cell number [1]: 104
cell number [2]: 110
H1.0 immunofluorescence intensity [3]: 80.3 (inactive)
H1.0 immunofluorescence intensity [4]: 102 (inactive)

COc1cc2c(c3oc4cccc(O)c4c(=O)c13)C1C=COC1O2 (configuration not stated) [Sterigmatocystin]
cell number [1]: 80.2
cell number [2]: 75.6
H1.0 immunofluorescence intensity [3]: 96.5 (inactive)
H1.0 immunofluorescence intensity [4]: 92.2 (inactive)

Cl.NN=C(N)N [Aminoguanidine hydrochloride]
cell number [1]: 105
cell number [2]: 109
H1.0 immunofluorescence intensity [3]: 93.8 (inactive)
H1.0 immunofluorescence intensity [4]: 94.2 (inactive)

CCCN(CCC)C(=O)Cc1c(-c2ccc(Cl)cc2)nc2ccc(Cl)cn12
cell number [1]: 87.6
cell number [2]: 93.7
H1.0 immunofluorescence intensity [3]: 100 (inactive)
H1.0 immunofluorescence intensity [4]: 115 (inactive)

CCCN(CCC)C1Cc2cc(OC)c(OC)cc2C1.O=C(O)C=CC(=O)O
cell number [1]: 103
cell number [2]: 107
H1.0 immunofluorescence intensity [3]: 97.7 (inactive)
H1.0 immunofluorescence intensity [4]: 102 (inactive)

CC(NC(C)(C)C)C(=O)c1cccc(Cl)c1.Cl (configuration not stated) [Bupropion hydrochloride]
cell number [1]: 106
cell number [2]: 109
H1.0 immunofluorescence intensity [3]: 102 (inactive)
H1.0 immunofluorescence intensity [4]: 99.7 (inactive)

CN1[C@@H]2CC[C@H]1C[C@@H](OC(=O)[C@H](CO)c1ccccc1)C2 [L-Hyoscyamine]
cell number [1]: 100
cell number [2]: 117
H1.0 immunofluorescence intensity [3]: 95 (inactive)
H1.0 immunofluorescence intensity [4]: 96.2 (inactive)

Cl.O=c1[nH]oc2c1CCNC2 [THIP hydrochloride]
cell number [1]: 100
cell number [2]: 112
H1.0 immunofluorescence intensity [3]: 94 (inactive)
H1.0 immunofluorescence intensity [4]: 86.1 (inactive)

C[Se]CC(N)C(=O)O.Cl (configuration not stated) [Se-(methyl)selenocysteine hydrochloride]
cell number [1]: 99.6
cell number [2]: 90.3
H1.0 immunofluorescence intensity [3]: 99 (inactive)
H1.0 immunofluorescence intensity [4]: 98.1 (inactive)

CCCCCCC(=O)CCCCCCC=CCC(O)C(O)C(N)(CO)C(=O)O (configuration not stated) [Myriocin]
cell number [1]: 100
cell number [2]: 92.4
H1.0 immunofluorescence intensity [3]: 99.4 (inactive)
H1.0 immunofluorescence intensity [4]: 87.9 (inactive)

CCCCCN(C)CCC(O)(P(=O)([O-])O)P(=O)(O)O.[Na+]
cell number [1]: 99.5
cell number [2]: 105
H1.0 immunofluorescence intensity [3]: 89.4 (inactive)
H1.0 immunofluorescence intensity [4]: 102 (inactive)

NC(Cn1oc(=O)[nH]c1=O)C(=O)O (configuration not stated) [Quisqualic acid]
cell number [1]: 100
cell number [2]: 94.9
H1.0 immunofluorescence intensity [3]: 102 (inactive)
H1.0 immunofluorescence intensity [4]: 92.7 (inactive)

CCC(C(=O)O)C1OC(C(C)C(O)C(C)C(=O)C(CC)C2OC3(C=CC(O)C4(CCC(C)(C5CCC(O)(CC)C(C)O5)O4)O3)C(C)CC2C)C(C)CC1C (configuration not stated) [Narasin]
cell number [1]: 67.3
cell number [2]: 84.4
H1.0 immunofluorescence intensity [3]: 112 (inactive)
H1.0 immunofluorescence intensity [4]: 159 (active)

CN1C2CCC1CC(OC(=O)c1cc(Cl)cc(Cl)c1)C2 (configuration not stated) [3-Tropanyl-3,5-dichlorobenzoate]
cell number [1]: 100
cell number [2]: 106
H1.0 immunofluorescence intensity [3]: 102 (inactive)
H1.0 immunofluorescence intensity [4]: 108 (inactive)

COC(C(=O)C(O)C(C)O)C1Cc2cc3cc(OC4CC(OC5CC(O)C(OC)C(C)O5)C(OC(C)=O)C(C)O4)c(C)c(O)c3c(O)c2C(=O)C1OC1CC(OC2CC(OC3CC(C)(O)C(OC(C)=O)C(C)O3)C(O)C(C)O2)C(O)C(C)O1 (configuration not stated) [Chromomycin A3]
cell number [1]: 42.1
cell number [2]: 19.4
H1.0 immunofluorescence intensity [3]: 175 (active)
H1.0 immunofluorescence intensity [4]: 196 (active)

CN1CC(CNC(=O)OCc2ccccc2)CC2c3cccc4c3c(cn4C)CC21 (configuration not stated) [Metergoline]
cell number [1]: 97.2
cell number [2]: 105
H1.0 immunofluorescence intensity [3]: 118 (inactive)
H1.0 immunofluorescence intensity [4]: 120 (inactive)

CCCCCC1OC1CC=CCCCCCCCC(=O)O (configuration not stated) [Leukotoxin B (12,13-EODE)]
cell number [1]: 105
cell number [2]: 106
H1.0 immunofluorescence intensity [3]: 96.8 (inactive)
H1.0 immunofluorescence intensity [4]: 100 (inactive)

CC1(C(=O)O)C2CCC(O2)C1(C)C(=O)O (configuration not stated) [Cantharidic Acid]
cell number [1]: 19.6
cell number [2]: 13.6
H1.0 immunofluorescence intensity [3]: 239 (active)
H1.0 immunofluorescence intensity [4]: 180 (active)

Cc1cc(C(=O)CN2CCCC2)c(C)n1-c1ccc(F)cc1
cell number [1]: 99
cell number [2]: 102
H1.0 immunofluorescence intensity [3]: 99.9 (inactive)
H1.0 immunofluorescence intensity [4]: 94.1 (inactive)

CC(N)C(O)c1ccc(O)c(O)c1 (single isomer, unassigned; (-)) [(-)-alpha-Methylnorepinephrine]
cell number [1]: 99.4
cell number [2]: 98.5
H1.0 immunofluorescence intensity [3]: 85.9 (inactive)
H1.0 immunofluorescence intensity [4]: 93.1 (inactive)

CCC1(C2OC(C3OC(O)(CO)C(C)CC3C)CC2C)CCC(C2(C)CCC3(CC(O)C(C)C(C(C)C(OC)C(C)C(=O)[O-])O3)O2)O1.[Na+] (configuration not stated) [Monensin]
cell number [1]: 90.4
cell number [2]: 74.5
H1.0 immunofluorescence intensity [3]: 120 (active)
H1.0 immunofluorescence intensity [4]: 186 (active)

C1CCC(NC2CCCCC2)CC1
cell number [1]: 96.5
cell number [2]: 102
H1.0 immunofluorescence intensity [3]: 93.9 (inactive)
H1.0 immunofluorescence intensity [4]: 100 (inactive)

CCN(C)C(=O)Oc1cccc(C(C)N(C)C)c1 (configuration not stated) [Rivastigmine]
cell number [1]: 102
cell number [2]: 114
H1.0 immunofluorescence intensity [3]: 90 (inactive)
H1.0 immunofluorescence intensity [4]: 105 (inactive)

Cl.c1ccc(C2CC2)c(OCC2=NCCN2)c1 [Cirazoline hydrochloride]
cell number [1]: 102
cell number [2]: 109
H1.0 immunofluorescence intensity [3]: 90.7 (inactive)
H1.0 immunofluorescence intensity [4]: 87.7 (inactive)

CSC(=S)NCc1c[nH]c2ccccc12 [Brassinin]
cell number [1]: 100
cell number [2]: 90.8
H1.0 immunofluorescence intensity [3]: 97.9 (inactive)
H1.0 immunofluorescence intensity [4]: 99.7 (inactive)

Cc1cccc(C)c1NC1=NCCCS1.Cl [Xylazine hydrochloride]
cell number [1]: 100
cell number [2]: 118
H1.0 immunofluorescence intensity [3]: 99.9 (inactive)
H1.0 immunofluorescence intensity [4]: 111 (inactive)

CCC1CN2CCc3cc(OC)c(OC)cc3C2CC1CC1NCCc2cc(OC)c(OC)cc21.Cl.Cl (configuration not stated) [Emetine dihydrochloride hydrate]
cell number [1]: 57.5
cell number [2]: 20.6
H1.0 immunofluorescence intensity [3]: 114 (inactive)
H1.0 immunofluorescence intensity [4]: 99 (inactive)

NCCCP(=O)(O)O [3-Aminopropylphosphonic acid]
cell number [1]: 97.9
cell number [2]: 90.3
H1.0 immunofluorescence intensity [3]: 95.4 (inactive)
H1.0 immunofluorescence intensity [4]: 101 (inactive)

CCN(CC)C(=O)NC1C=C2c3cccc4[nH]cc(c34)CC2N(C)C1.O=C(O)C=CC(=O)O (stereo not drawn) [R(+)-Lisuride hydrogen maleate]
cell number [1]: 103
cell number [2]: 117
H1.0 immunofluorescence intensity [3]: 91.4 (inactive)
H1.0 immunofluorescence intensity [4]: 92.7 (inactive)

CCC1CN2CCc3cc(OC)c(OC)cc3C2CC1CC1NCCc2cc(OC)c(OC)cc21.Cl.Cl (configuration not stated)
cell number [1]: 60
cell number [2]: 27
H1.0 immunofluorescence intensity [3]: 120 (inactive)
H1.0 immunofluorescence intensity [4]: 100 (inactive)

CC1=NN=C(c2ccc(N)cc2)c2cc3c(cc2C1)OCO3.Cl
cell number [1]: 97.4
cell number [2]: 95.2
H1.0 immunofluorescence intensity [3]: 106 (inactive)
H1.0 immunofluorescence intensity [4]: 104 (inactive)

CC(=O)OCC1=C(C(=O)[O-])N2C(=O)C(NC(=O)CCCC(N)C(=O)[O-])C2SC1.[Zn+2] (configuration not stated) [Cephalosporin C zinc salt]
cell number [1]: 101
cell number [2]: 101
H1.0 immunofluorescence intensity [3]: 97.3 (inactive)
H1.0 immunofluorescence intensity [4]: 90.8 (inactive)

COc1cc2c(cc1O)CC1c3c(cc(O)c(OC)c3-2)CCN1C (configuration not stated) [Boldine]
cell number [1]: 103
cell number [2]: 103
H1.0 immunofluorescence intensity [3]: 105 (inactive)
H1.0 immunofluorescence intensity [4]: 99.9 (inactive)

CN1CC(C(=O)NC2(C)OC3(O)C4CCCN4C(=O)C(Cc4ccccc4)N3C2=O)C=C2c3cccc4[nH]cc(c34)CC21 (configuration not stated) [Ergotamine]
cell number [1]: 97.8
cell number [2]: 108
H1.0 immunofluorescence intensity [3]: 95.3 (inactive)
H1.0 immunofluorescence intensity [4]: 106 (inactive)

CCCCCCCCCCCCCCCCOCC(COP(=O)([O-])OCC[N+](C)(C)C)OC(C)=O (configuration not stated)
cell number [1]: 96
cell number [2]: 98.3
H1.0 immunofluorescence intensity [3]: 99.6 (inactive)
H1.0 immunofluorescence intensity [4]: 102 (inactive)

COc1ccc(O)c(C(C)(C)C)c1
cell number [1]: 106
cell number [2]: 107
H1.0 immunofluorescence intensity [3]: 94.5 (inactive)
H1.0 immunofluorescence intensity [4]: 91.3 (inactive)

C=CC1CN2CCC1CC2C(O)c1ccnc2ccccc12 (single isomer, unassigned; (-)) [(-)-Cinchonidine]
cell number [1]: 100
cell number [2]: 99.7
H1.0 immunofluorescence intensity [3]: 101 (inactive)
H1.0 immunofluorescence intensity [4]: 100 (inactive)

CNc1ccc2oc(CC3OC4(CCC3C)OC(C(C)C(=O)c3ccc[nH]3)C(C)CC4C)nc2c1C(=O)O (configuration not stated) [Calcimycin]
cell number [1]: 43.8
cell number [2]: 23.3
H1.0 immunofluorescence intensity [3]: 180 (active)
H1.0 immunofluorescence intensity [4]: 128 (inactive)

CCN(CC)c1ncnc2c1ncn2C1OC(COP(=O)([O-])OP(=O)([O-])C(Br)(Br)P(=O)([O-])O)C(O)C1O.[Na+].[Na+].[Na+] (configuration not stated)
cell number [1]: 102
cell number [2]: 101
H1.0 immunofluorescence intensity [3]: 92.6 (inactive)
H1.0 immunofluorescence intensity [4]: 96.5 (inactive)

COc1cc2c(c(OC)c1OC)-c1ccc(SC)c(=O)cc1C(NC(C)=O)CC2 (configuration not stated) [Thiocolchicine]
cell number [1]: 59.6
cell number [2]: 10.7
H1.0 immunofluorescence intensity [3]: 187 (active)
H1.0 immunofluorescence intensity [4]: 155 (active)

CCCN(CCC)CCc1c[nH]c2ccc(C(N)=O)cc12.O=C(O)C=CC(=O)O [N,N-Dipropyl-5-carboxamidotryptamine maleate]
cell number [1]: 99.4
cell number [2]: 104
H1.0 immunofluorescence intensity [3]: 97 (inactive)
H1.0 immunofluorescence intensity [4]: 98.9 (inactive)

CS(=O)(=O)O.Oc1ccc2c3c1OC1c4oc5ccccc5c4CC4(O)C(C2)N(CC2CC2)CCC314 (configuration not stated) [Naltriben methanesulfonate]
cell number [1]: 98.1
cell number [2]: 105
H1.0 immunofluorescence intensity [3]: 92.4 (inactive)
H1.0 immunofluorescence intensity [4]: 105 (inactive)
